# Where two headings read alike, the source gives them in different places.
# Assays:
# Design in all cases: species or system human, MV4-11 + K-562 + COLO205 + SK-N-BE2 + OVCAR-8
# MAPK11 = details: read-out: apparent Kd, n = 1
# MAPK14 = details: read-out: apparent Kd, n = 1
# MAPK10 = details: read-out: apparent Kd, compound concentrations: 100 nM and 1000 nM (sheet 'Samples'), n = 1
# MAPK8 = details: read-out: apparent Kd; compound concentrations: 100 nM and 1000 nM (sheet 'Samples'), CATDS: 9.0808472598726403E-2; n = 1
# MAPK9 = details: read-out: apparent Kd, compound concentrations: 100 nM and 1000 nM (sheet 'Samples'), n = 1
# MAPKAPK2 = details: read-out: apparent Kd, n = 1
# NLK = details: read-out: apparent Kd, compound concentrations: 100 nM and 1000 nM (sheet 'Samples'), n = 1
# PIP4K2C = details: read-out: apparent Kd; compound concentrations: 100 nM and 1000 nM (sheet 'Samples'), CATDS: 7.7645763885448402E-2; n = 1
# NQO1 = details: read-out: apparent Kd; compound concentrations: 100 nM and 1000 nM (sheet 'Samples'), CATDS: 0.141428074132052; n = 1
# MAP2K1 = details: read-out: apparent Kd; compound concentrations: 100 nM and 1000 nM (sheet 'Samples'), CATDS: 0.27931983910668101; n = 1
# RET = details: read-out: apparent Kd; compound concentrations: 100 nM and 1000 nM (sheet 'Samples'), CATDS: 0.41481657466373201; n = 1
# MAP2K5 = details: read-out: apparent Kd; compound concentrations:100 nM and 1000 nM (sheet 'Samples'); n = 1
# PBK = details: read-out: apparent Kd; compound concentrations:100 nM and 1000 nM (sheet 'Samples'); n = 1
# PTK6 = details: read-out: apparent Kd; compound concentrations:100 nM and 1000 nM (sheet 'Samples'); n = 1
# RIPK2 = details: read-out: apparent Kd; compound concentrations:100 nM and 1000 nM (sheet 'Samples'); n = 1
# RIPK3 = details: read-out: apparent Kd; compound concentrations:100 nM and 1000 nM (sheet 'Samples'); n = 1
# SIK2 = details: read-out: apparent Kd; compound concentrations:100 nM and 1000 nM (sheet 'Samples'); n = 1
# MAP3K1 = details: read-out: apparent Kd; compound concentrations:100 nM and 1000 nM (sheet 'Samples'); n = 1
# NUAK2 = details: read-out: apparent Kd; compound concentrations:100 nM and 1000 nM (sheet 'Samples'); n = 1
# PAICS = details: read-out: apparent Kd; compound concentrations:100 nM and 1000 nM (sheet 'Samples'); n = 1
# PIK3CG = details: read-out: apparent Kd; compound concentrations:100 nM and 1000 nM (sheet 'Samples'); n = 1
# [1] = compound concentrations: 100 nM and 1000 nM (sheet 'Samples'), CATDS: 1
# [2] = compound concentrations:100 nM and 1000 nM (sheet 'Samples')
compound,measurement,setting,value
Nc1c(C(=O)c2cccc(OC[C@H](O)CO)c2)cnn1-c1ccc(F)cc1 [RO3201196-000],potency estimated from few doses,MAPK11; [1],697 nM
Cl.Nc1c(C(=O)c2cccc(-c3cccnc3)c2)cnn1-c1ccc(F)cc1F [RO1164194-001],potency estimated from few doses,"MAPK11; compound concentrations: 100 nM and 1000 nM (sheet 'Samples'), CATDS: 0.82795584306013303",112 nM
same,potency estimated from few doses,"MAPK14; compound concentrations: 100 nM and 1000 nM (sheet 'Samples'), CATDS: 0.35813974934326798",968 nM
CC(C)(O)Cn1c(=O)c(Oc2ccc(F)cc2F)cc2cnc(NC3CCOCC3)nc21 [RO5036558-000],potency estimated from few doses,MAPK10; CATDS: 0.17874550909650799,71.4 nM
same,potency estimated from few doses,"MAPK11; compound concentrations: 100 nM and 1000 nM (sheet 'Samples'), CATDS: 7.7724815915961296E-2",1370 nM
same,potency estimated from few doses,"MAPK14; compound concentrations: 100 nM and 1000 nM (sheet 'Samples'), CATDS: 0.32550592526208599",24.8 nM
same,potency estimated from few doses,MAPK8,578 nM
same,potency estimated from few doses,MAPK9; CATDS: 0.14012416738293099,127 nM
same,potency estimated from few doses,"MAPKAPK2; compound concentrations: 100 nM and 1000 nM (sheet 'Samples'), CATDS: 0.240899887861172",40.4 nM
same,potency estimated from few doses,NLK; CATDS: 0.137200771005723,134 nM
same,potency estimated from few doses,PIP4K2C,1380 nM
Cn1c(=O)c(Sc2ccccc2F)cc2cnc(NC3CCOCC3)nc21 [RO4944065-000],potency estimated from few doses,MAPK10; CATDS: 0.25998811221784501,524 nM
same,potency estimated from few doses,"MAPK14; compound concentrations: 100 nM and 1000 nM (sheet 'Samples'), CATDS: 0.14533669978761299",1580 nM
same,potency estimated from few doses,MAPK9; CATDS: 0.21193161628333601,732 nM
same,potency estimated from few doses,"MAPKAPK2; compound concentrations: 100 nM and 1000 nM (sheet 'Samples'), CATDS: 0.161840015907707",1230 nM
same,potency estimated from few doses,NLK; CATDS: 0.13689405577896799,1840 nM
same,potency estimated from few doses,NQO1,1690 nM
CN(C)CC#Cc1cccc(C(=O)c2cnn(-c3ccc(F)cc3)c2N)c1.Cl [RO1154641-001],potency estimated from few doses,"MAPK11; compound concentrations: 100 nM and 1000 nM (sheet 'Samples'), CATDS: 0.57557980724534297",758 nM
same,potency estimated from few doses,"MAPK14; compound concentrations: 100 nM and 1000 nM (sheet 'Samples'), CATDS: 0.44196522207196598",1300 nM
COc1cc2c(Nc3cccc(NC(=O)c4ccccc4)c3)ncnc2cc1OCCCN1CCOCC1 [GSK223810A],potency estimated from few doses,MAP2K1,2310 nM
same,potency estimated from few doses,"MAPK11; compound concentrations: 100 nM and 1000 nM (sheet 'Samples'), CATDS: 0.33231746948784902",1550 nM
same,potency estimated from few doses,RET,1030 nM
Nc1c(C(=O)c2cccc(OCCN3CCOCC3)c2)cnn1-c1ccc(F)cc1 [RO5301104-000],potency estimated from few doses,MAPK11; [1],701 nM
CNC(=O)Oc1cc(C)c(/C=C/c2cncc(C(=O)NC)c2)c(C)c1 [GW432441X],potency estimated from few doses,MAP2K5,231 nM
same,potency estimated from few doses,PBK,1680 nM
same,potency estimated from few doses,PTK6,45.3 nM
same,potency estimated from few doses,RIPK2,28.1 nM
same,potency estimated from few doses,RIPK3,399 nM
same,potency estimated from few doses,SIK2,1320 nM
Cl.Cn1c(=O)c(Oc2ccc(F)cc2F)cc2cnc(NCCS(C)(=O)=O)nc21 [RO3309294-001],potency estimated from few doses,MAPK14; [1],344 nM
C[C@@H](Oc1cc(-n2cnc3ccc(-c4ccncc4)cc32)sc1C(N)=O)c1ccccc1Cl [GSK483724A],potency estimated from few doses,MAP3K1,1840 nM
C[C@@H](Oc1cc(-n2cnc3ccc(OC4CCN(C)CC4)cc32)sc1C(N)=O)c1ccccc1Cl [GSK579289A],potency estimated from few doses,MAP3K1,1340 nM
same,potency estimated from few doses,NUAK2,601 nM
same,potency estimated from few doses,PAICS,1760 nM
same,potency estimated from few doses,PIK3CG,1030 nM
Fc1ccc(Nc2nccc(-c3c(-c4ccc(Cl)cc4)nn4ncccc34)n2)cc1F [GW829058X],potency estimated from few doses,MAPK10; CATDS: 0.57984182911323701,726 nM
same,potency estimated from few doses,"MAPK14; compound concentrations: 100 nM and 1000 nM (sheet 'Samples'), CATDS: 0.43948476052302998",1280 nM
Cc1ccc(NC(=O)c2ccnc(N3CCCCC3)c2)cc1-c1ccc(C(=O)NCC2CC2)cc1 [GW775610X],potency estimated from few doses,MAPK11; [2],309 nM
same,potency estimated from few doses,MAPK14; [2],199 nM
same,potency estimated from few doses,MAPKAPK2; [2],107 nM

# From publication PMC11062922 (Nature Chemical Biology, 2023)
